# Test results from PubChem BioAssay (NCATS).
# Unmarked numbers belong to inactive results. How the calls were made is not given here.
# System: HIV-1 nucleocapsid protein NCp7 (binding to TG oligonucleotide)
# Assay: HIV Nucleocapsid (AID 346);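 further: potency is for inhibitors that block NC binding and lower polarization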
# Details: HIV-1 NC / fluorescein-TGTGTGTG probe, fluorescence polarization
# In short: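 Inhibition of nucleocapsid binding to single-stranded 5'-TGTGTGTG probe (10 nM) was measured by fluorescence polarization after 1 hr at room temperature with 100 nM protein under high-salt, zinc-containing, reducing conditions.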
# Potency means the concentration at half of the fitted maximal effect.
row,Compound,Potency [µM]
1,c1ccc(Nc2ncncc2-c2ccoc2)cc1,> 20
2,O=C(c1csnn1)N1CCC[C@@]2(CCN(c3ccccc3)C2)C1,> 20
3,Cc1ccccc1-c1cncnc1Nc1ccc(F)cc1,> 20
4,COc1ccc(Oc2ncc3ncc(=O)n(CCC#N)c3n2)cc1,> 20
5,c1ccc(CNc2ncncc2-c2ccc3c(c2)OCO3)cc1,> 20
6,CC(=O)NCCNc1nc(-c2cccnc2)nc2ccccc12,> 20
7,CS(=O)(=O)Nc1cccc(-c2ccc3ncnc(NC4CC4)c3c2)c1,> 20
8,COc1ccc(C(=O)N2CCC3(CCCN(C(=O)Nc4cccc(F)c4)C3)CC2)cc1,> 20
9,COc1ccc2[nH]cc(CCNc3ncnc4ccc(-c5ccc(C(=O)N(C)C)cc5)cc34)c2c1,> 20
10,Cn1c(=O)c(-c2cccc(F)c2)nc2cncnc21,> 20
11,COc1cccc(Cn2c(=O)c(-c3cccs3)nc3cnc(N4CCN(C)CC4)nc32)c1,> 4
12,Cc1nc2cncnc2n(Cc2ccccc2)c1=O,> 20
13,COc1ncc2nc(-c3ccc(F)cc3)c(=O)n(Cc3ccc(F)cc3)c2n1,> 20
14,CS(=O)(=O)N1CCC2(CC1)CN(c1ncccn1)C2,> 20
15,COc1ncc2nc(-c3cc(F)cc(F)c3)c(=O)n(C)c2n1,> 20
16,COC(=O)N1CCC[C@@]2(CCN(C(=O)Nc3cccc(F)c3)C2)C1,> 20
17,COc1ccccc1-c1nc(N(C)Cc2ccco2)c2ccccc2n1,> 20
18,O=c1cnc2cncnc2n1Cc1ccccc1,> 4
19,CCNc1ncc2nc(-c3ccc(Cl)cc3)c(=O)n(-c3ccc(OC)cc3)c2n1,> 4
20,COc1cccc(Nc2ncc3ncc(=O)n(CCC#N)c3n2)c1,> 20
21,COC(=O)N1CCC2(CC1)CN(c1ccncc1)C2,> 20
22,COCCNc1nc(-c2ccccc2OC)nc2ccccc12,> 20
23,O=c1c(-c2ccc(F)cc2)nc2cnc(Oc3ccccc3)nc2n1C[C@H]1CCCO1,> 20
24,CC(=O)N1CCC2(CCN(Cc3ccncc3)CC2)CC1,> 20
25,O=C(c1ccncc1)N1CCC2(CCCN(c3ccncc3)C2)CC1,> 20
